Source: PubChem BioAssay
USP1-UAF1 inh: Inhibitors of USP1/UAF1: Primary Screen. Ubiquitin carboxyl-terminal hydrolase 1 (Homo sapiens), O94782. recombinant USP1/UAF1, Ub-Rhodamine cleavage fluorescence. Potency, µM (top dose mostly 57.1 µM), for inactives: at the top dose activity change, negative = inhibition, usual class: inhibitors. hit rate 0.23% among 390,000. AID 743255, 2014; further: on the % scale 0 is the no-effect control and ±100 the full control effect; nearly all actives have a fitted effect of over 60% in size
Target sequence (O94782 whole entry, looked up): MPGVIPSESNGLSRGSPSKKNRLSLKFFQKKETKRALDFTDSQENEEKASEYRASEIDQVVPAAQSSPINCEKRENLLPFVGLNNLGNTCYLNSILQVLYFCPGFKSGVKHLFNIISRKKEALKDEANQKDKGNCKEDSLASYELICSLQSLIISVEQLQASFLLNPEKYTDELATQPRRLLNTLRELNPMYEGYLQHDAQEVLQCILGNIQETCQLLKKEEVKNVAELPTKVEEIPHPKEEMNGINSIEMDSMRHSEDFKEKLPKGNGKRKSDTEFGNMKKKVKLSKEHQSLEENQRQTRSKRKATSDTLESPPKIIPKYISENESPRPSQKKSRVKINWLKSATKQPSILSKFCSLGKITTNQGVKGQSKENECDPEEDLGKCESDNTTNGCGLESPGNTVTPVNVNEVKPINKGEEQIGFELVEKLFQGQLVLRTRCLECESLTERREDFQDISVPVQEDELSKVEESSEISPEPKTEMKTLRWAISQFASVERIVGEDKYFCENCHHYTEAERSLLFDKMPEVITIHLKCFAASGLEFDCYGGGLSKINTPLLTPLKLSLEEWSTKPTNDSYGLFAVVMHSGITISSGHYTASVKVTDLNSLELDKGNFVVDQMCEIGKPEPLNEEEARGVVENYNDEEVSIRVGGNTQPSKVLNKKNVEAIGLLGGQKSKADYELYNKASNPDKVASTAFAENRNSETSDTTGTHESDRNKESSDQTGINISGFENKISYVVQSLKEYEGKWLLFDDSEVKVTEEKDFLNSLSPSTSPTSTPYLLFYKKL
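Step one: compound is pinned into 1nM USP1/UAF1 in HEPES pH 7.8 buffer with TCEP. Step two: 15 min room-temperature incubation. Step three: Ub-Rho (150nM final) starts cleavage, tracked by fluorescence over six one-minute reads.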
EPAC2 antagonist: qHTS for Antagonist of cAMP-regulated guanine nucleotide exchange factor 2 (EPAC2): primary screen; EPAC2 GEF exchange of Rap1B-BODIPY-GDP, fluorescence; Potency, µM (titrated, usually from 114 µM), without a hit: at the highest dose activity, negative = inhibition, actives largely listed as inhibitors; hit rate 0.18% among 360,000; further: on the % scale 0 is the no-effect control and ±100 the full control effect; nearly all actives have a fitted effect of over 45% in size
GLP1R cytotox: qHTS of GLP-1 Receptor Inverse Agonists: Cytotox Screen | hit rate 0.13% among 410,000 | HEK293 cAMP-luciferase reporter cells, luminescence, 24 h | Potency, µM (top dose mostly 38.3 µM), without a hit: at the top dose activity change, negative = inhibition, actives largely listed as inhibitors;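 further: loss of luciferase light is scored as toxicity; on the % scale 0 is the no-effect control and ±100 the full control effect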
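Luminescence readout: signal drop marks cytotoxicity. Plated cells grew 12 h at 37 °C, 5% CO2, received 23 nL compound for 24 h, then got luciferase reagent, read after 12 min at RT.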
EPAC2 ag: qHTS for Agonist of cAMP-regulated guanine nucleotide exchange factor 4 (EPAC2): primary screen; Potency, µM (top dose mostly 154 µM), for inactives: top-dose activation, hits mostly activators; EPAC2 activation, biochemical qHTS; response scale: 100% = 6.5 mM cAMP response; Rap guanine nucleotide exchange factor 4 (Homo sapiens), Q8WZA2; hit rate 0.079% among 360,000; further: nearly all actives have a fitted effect of over 50% in size
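Readout is BODIPY fluorescence (480 nm excitation, 540 nm emission), which falls as labeled GDP is exchanged off Rap1B. EPAC2 at 100 nM acted on 250 nM RAP1B-BODIPY-GDP with 50 uM GDP present.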
EPAC1 ag: qHTS for Agonist of cAMP-regulated guanine nucleotide exchange factor 3 (EPAC1): primary screen | Rap guanine nucleotide exchange factor 3 (Homo sapiens), O95398 | EPAC1 agonist qHTS, biochemical assay; response scale: 100% = response to 6.5 mM cAMP | Potency, µM (highest dose often 154 µM), without a hit: at the highest dose activation, actives largely listed as activators | hit rate 0.073% among 360,000; further: nearly all actives have a fitted effect of over 60% in size
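Nucleotide exchange assay: 100 nM EPAC1 with 250 nM Rap1B loaded with BODIPY-GDP and 50 uM GDP, room temperature. Fluorescence (480/540 nm) read every 5 min for 30 min; signal change normalized to 6.5 mM cAMP as full agonist.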
EPAC1 antag: qHTS for Antagonist of cAMP-regulated guanine nucleotide exchange factor 3 (EPAC1): primary screen. Rap guanine nucleotide exchange factor 3 (Homo sapiens), O95398. EPAC1 GEF assay, Rap1b-BODIPY-GDP exchange fluorescence. Potency, µM (top dose mostly 115 µM), inactives show at the top dose activity change, negative = inhibition, actives largely listed as inhibitors. hit rate 0.14% among 360,000;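 further: plate controls were vehicle for no effect and positive control for full effect; nearly all actives have a fitted effect of over 50% in size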
* marks the source's active call; other numbers are inactive results; i = inactive; ? = inconclusive; . = no result shown; [ ] = remark or other dose. Shown are actives, neighbours in structure and some others; about 0.55% of the full set was active somewhere. The call rests on the fitted dose curve; in most records, active means well fitted curve in the direction sought with a large enough effect; inconclusive means small, poorly fitted or top-dose-only effect, or another doubt; inactive means no such curve, though single readings can be large; an effect the other way counts as inactive or inconclusive. Potency means the concentration at half of the fitted maximal effect.

SMILES	USP1-UAF1 inh	EPAC2 antagonist	GLP1R cytotox	EPAC2 ag	EPAC1 ag	EPAC1 antag
CCOc1ccc(NC(=O)/C(C#N)=C/c2ccc(N3CCCC3)c(C)c2)cc1	-25%	16%	2%	1%	112µM*	90%
CCN1C/C(=C/c2ccc(N3CCOCC3)cc2)C(=O)/C(=C/c2ccc(N3CCOCC3)cc2)C1	?	135%	-20%	89µM*	63µM*	39%
CCOC(=O)c1c(C)sc(-c2c(-c3cc(C)ccc3C)[nH]c3c2c(=O)n(C)c(=O)n3C)c1O	28µM*	.	-13%	.	.	.
O=c1oc2c(O)cccc2cc1-c1nc2ccccc2[nH]1	33%	14%	i	35%	22%	?
COc1cc(/C=C2\S/C(=N/S(=O)(=O)c3ccc(C)cc3)NC2=O)c([N+](=O)[O-])cc1OC	-14%	6%	-1%	6%	3%	-7%
Cc1cc(C)cc(N=Cc2ccc([N+](=O)[O-])s2)c1	13µM*	-3%	?	6%	0%	?
Cn1cc(-c2ccccc2C(N)=O)c(=O)c2cc(Cl)ccc21	-16%	17%	1%	2%	-2%	-9%
Cc1cc(C)nc(-n2nc(C)cc2NC(=O)CN2CCCC(C)C2)n1 (centres undefined)	-26%	15%	-1%	2%	-2%	5%
Cc1ccccc1OCc1n(CC(=O)OC2CC(C)CCC2C(C)C)c2ccccc2[n+]1C (centres undefined)	?	-17%	?	1%	-2%	?
O=C(Cn1nc(N2CCN(c3ccccc3)CC2)ccc1=O)NCc1cccc(Cl)c1	?	.	-14%	.	.	.
C[C@@H]1CN([C@H](C)CO)S(=O)(=O)c2ccc(Br)cc2O[C@@H]1CN(C)Cc1ccc(C(=O)O)cc1	-21%	4%	5%	2%	-8%	-11%
Nc1ncn(C(=S)Nc2ccccc2)n1	-6%	-1%	4.5µM*	11%	5%	2%
O=C(c1ccc(NS(=O)(=O)c2ccccc2)cc1)N1CCN(c2ccccc2)CC1	-5%	-1%	.	10%	0%	-13%
N=c1c2c(-c3ccccc3)c(-c3ccccc3)n(Cc3ccccc3)c2ncn1CCCn1ccnc1	-17%	-3%	10µM*	-2%[15.6 µM]	-3%	7%
Cc1oc(-c2ccccc2Cl)nc1CS(=O)CC(=O)N1CCN(c2cccc(C(F)(F)F)c2)CC1 (centres undefined)	2%	.	-23%	.	.	.
CN1CCC/C1=C/C=C1\SC(=S)NC1=O	25µM*	28%	?	112µM*	63µM*	111%
Cc1ccnc2c1ccc1cccnc12	-18%	4%	1.6µM*	14%	11%	-27%
Cc1ccc(C)c(Nc2nnc(-c3ccc(C)c(S(=O)(=O)NCC4CCCO4)c3)c3ccccc23)c1 (centres undefined)	-19%	.	7%	.	.	.
CCOc1ccccc1CNC(=O)c1ccc(NC(=O)N2CC(C)Sc3ccccc32)cc1 (centres undefined)	-16%	.	4%	.	.	.
Nc1ncnc2c1C(c1ccccc1)c1c(ccc3ccccc13)O2 (centres undefined)	.	13µM*	.	6%	-3%	-18%
COCCCNC(=O)c1ccc2c3c(onc13)-c1ccccc1C2=O	20µM*	39%	?	100µM*	79µM*	?
CC(=O)Nc1ccc(Nc2nc3ccccc3nc2NS(=O)(=O)c2ccc(Cl)c([N+](=O)[O-])c2)cc1	?	79µM*	-26%	-10%	-17%	?
COc1cccc(C(=O)O/N=C(\N)c2ccccn2)c1OC	-13%	2%	10%	5%	-7%	-6%
CCOC(=O)C1=C(c2ccccc2)N=c2s/c(=C\c3ccc(O)cc3)c(=O)n2C1c1cccs1 (centres undefined)	28µM*	16%	-11%	24%	24%	6%
O=C1C(Cl)=C(NCCCO)C(=O)c2ccccc21	?	-12%	-9%	-4%	3%	-21%
SMILES	USP1-UAF1 inh	EPAC2 antagonist	GLP1R cytotox	EPAC2 ag	EPAC1 ag	EPAC1 antag
CC(C)(C)C1C/C(=C/c2ccccn2)C(=O)/C(=C/c2ccccn2)C1 (centres undefined)	-30%	-11%	?	-9%	2%	-17%
CCc1ccc2c(c1)NC(=O)C2(C)Cc1ccccc1 (centres undefined)	.	-23%	-4%	-4%	-9%	-4%
CCC1CCCCN1CCCNC(=O)c1sc2nc(C)cc(C)c2c1-n1cccc1 (centres undefined)	?	.	1%	.	.	.
Cc1ccc(NS(=O)(=O)c2ccc(C(=O)N3CC(C)CC(C)C3)cc2)cc1 (centres undefined)	-27%	-18%	11%	4%	100µM*	-12%
N#C/C(=C\c1ccc(O)c([N+](=O)[O-])c1)c1nc2ccccc2s1	?	?	?	-5%	-9%	?
CC1CCN(S(=O)(=O)c2ccc3ncn(CC(=O)Nc4ccccc4C(F)(F)F)c(=O)c3c2)CC1	-8%	.	-1%	.	.	.
COc1ccc2c(Cl)c(C(=O)N/N=C3\CCCC(=O)C3)sc2c1	16µM*	20%	41%	1%	-4%	?
O=C(CCl)Nc1ccc(S(=O)(=O)NC2=NCCCCC2)cc1	-12%	13%	?	0%	-9%	4%
COc1cc(C)c(/C=C/C(C)=C/C=C/C(C)=C/C(=O)O)c(C)c1C	-33%	10µM*	1%	-8%	-8%	?
COc1ccc(C2=NN(c3ccc(C=O)cc3)C(c3ccccc3)C2)cc1 (centres undefined)	-19%	4%	408%	10%	12%	-13%
O=C(CN1C(=O)c2ccccc2C1=O)Nc1cccc2cccnc12	-12%	-2%	4%	7%	-8%	-3%
O=C(c1ccco1)[C@@H]1[C@@H]2C(=O)N(c3ccc(F)cc3)C(=O)[C@@H]2[C@H]2C=Cc3ccccc3N21	?	-2%	-11%	8%	7%	-8%
NC(=S)N=Nc1c(O)n(CCCl)c2ccc(Cl)cc12	-13%	3%	1.3µM*	-2%	-8%	3%
O=C(Nc1ccccc1N1CCCCC1)c1cnccn1	-11%	18µM*	-4%	11%	6%	-5%
O=C(CSc1nc2cc(Cl)ccc2s1)c1cc2ccccc2o1	28µM*	5%	3%	11%	19%	-7%
Cc1cc(O)cc(C)c1NS(=O)(=O)c1ccc2ccccc2c1	2%	11µM*	-9%	13%	4%	-5%
Cc1ccc(NC(=O)CSc2nnc(-c3cc4occc4n3C)n2-c2ccccc2C)c(Cl)c1	-18%	.	-1%	.	.	.
